We go through 39 molecules from article PMC13494018.

B1: d8r1_design_ppi_882_dldesign_0_cycle1_af2pred (protein)
chain: MTPEEAAAEARRIGDGAAAAIAASTDVATAKAIYDRAVTELTALAAAFPEVAHVASAELVKVAKAYIAKGDAL
B2: d8r1_design_ppi_1136_dldesign_0_cycle0_af2pred (protein)
chain: SAAAAARARTAAANAAALAKKMLEAGVSPENARALVEAAAARLTPEAGAALRAEGEALVAEYAARREAEAA
B3: d8r1_design_ppi_1318_dldesign_0_cycle1_af2pred (protein)
chain: SAAAAAAARGEAAVASLTATGAAIVAAAKKDPSEAASMVRAVKNLGQAYANRVPPEYAAKVLAVAATYAAQIAAIM
B4: d8r1_design_ppi_1102_dldesign_0_cycle1_af2pred (protein)
chain: DAVREAGVAAAQAIKVALDEGDKELANAVSEAARAAVADPALAPLVKEGAELIIDPEKREQGRELVEKAVAAYKAAQ
B5: d8r1_design_ppi_671_dldesign_0_cycle1_af2pred (protein)
chain: AESYRAAAAAIAQAAADNPAGAADAAAALVAMAKMSSPEKAAAIAEGVEAVAEGAPADVRALLLAAAAEIKAIV
B6: d8r1_design_ppi_753_dldesign_0_cycle0_af2pred (protein)
chain: SAEAQAALAGARAAVAGAELLVEVAEETGSQGALRAAKRAAEAAEEAARKAAELGAEEEARELEERAREVRERAEKLE
B7: d8r1_design_ppi_167_dldesign_0_cycle1_af2pred (protein)
chain: SKEERYKKAAEWLAETSKKAIALRKANPAVAPLAIKMHGAAAHAAAALVAGDEEKAEEYKKKSEEYLKEAEAAIA
B8: d8r1_design_ppi_1124_dldesign_0_cycle1_af2pred (protein)
chain: STATAAANAAAFSSKGAAVVGDKFAPSVESVLERVVELDPAAGLAAAEAVAAAAAAHPAVRAVAEAVAARARAAL
B9: d8r1_design_ppi_640_dldesign_0_cycle1_af2pred (protein)
chain: SEEEEKKYEELAKAGAAASKAGAVAAKHPDNPEIKKLADEAGKALSEAFTSDVETAKKLAEKVEALAKAAEALAA
B10: d8r1_design_ppi_536_dldesign_0_cycle1_af2pred (protein)
chain: NKDKEIAELLLKLAEAAKEDPEKALKIAEEIEKLGNKEFGGALKTLLELAVAEKGKAGENAKAAAIVLSTSRAEDLLAK
B11: d8r1_design_ppi_1339_dldesign_0_cycle1_af2pred (protein)
chain: AEAWLAEIREIVSRAVEAAQAGDVETLEAAVEEARALAERAPPEVRPAAENAAAFNQLLLELTKERLAEKA
B12: d8r1_design_ppi_509_dldesign_0_cycle1_af2pred (protein)
chain: KDEHFDKMVEYLKKAQEAYNKAVAAAKAGDADAAKAALAKAQEYYDKAIKEAEKYSPEAGAAMKSTKEKSVAIANAAL
B13: d8r1_design_ppi_994_dldesign_0_cycle1_af2pred (protein)
chain: GKVEELEKKFREELQAAADLIAELRKADPELGKLAAKALAYALANPELGRKLAEEVAAKSPLGAKAAAEILALIETREELLKAEKEA
B14: d8r1_design_ppi_1324_dldesign_0_cycle1_af2pred (protein)
chain: AAAKLAALKKEIKALIGAAAAYQIAKDSSKLDEYVAKANKLIALADKDPVAAAKETAKLAEEAGDEETAKKAKEAAKEAKKL
B15: d8r1_design_ppi_286_dldesign_0_cycle1_af2pred (protein)
chain: SNEEKAEDLRFMARAVLGVGATASAAETAAFLNDVAAAAARLDPEAGAAVAAIGAAAAASGDAKAAAKAAAAVLEAAAEEFL
B16: d8r1_design_ppi_1481_dldesign_0_cycle1_af2pred (protein)
chain: SSDEDYAALVEGMALASQTYAQARALIAATGAAGGAQARALAQAAAAQLRAAGAKYPSRAAQYDALADGLVRTVTAAAA
B17: d8r1_design_ppi_637_dldesign_0_cycle1_af2pred (protein)
chain: MTAEAAKAEVRARLEAAGERAAEAAKERGADYEAVLAAARSMAERAAADPDPEAALARGAEALAFLEALEKYYRE
B18: d8r1_design_ppi_134_dldesign_0_cycle1_af2pred (protein)
chain: AAAEAAREAVRAAAAAAREAAAKMSPSKAKAVESIVERTTRVADELIAAGDYRTAVRAAASAEAAAKTLLEVDK
B19: d8r1_design_ppi_87_dldesign_0_cycle1_af2pred (protein)
chain: SEEEFERRIAIAAEQLAAMDAALAAIKASGDAAEKQALLAQLRAAGEEMAKALGPAGAAIAEALLAQAEAALAA
B20: d8r1_design_ppi_1429_dldesign_0_cycle1_af2pred (protein)
chain: SSLKREEILRKTAEAMAEATLAKVRELAKEDPERARRALENMRALLALLGPVAAKIGEEAYARGLAIIAEIA
B21: d8r1_design_ppi_509_dldesign_0_cycle0_af2pred (protein)
chain: SDEKWAAAAAHMGAAQKAADAAVAAAAAGNTAAAKAAQAEAAAHYDKAAEEAKEYSPEAGAAMKSTREATVALINAKL
B22: d8r1_design_ppi_43_dldesign_0_cycle1_af2pred (protein)
chain: EEALKKASEALSEAARLAIKNPAYLPAFAATGAAYGKVLEAYKKSPEEAKKAAKELLALYEKEVAAAKAAL
B23: d8r1_design_ppi_1265_dldesign_0_cycle1_af2pred (protein)
chain: SENEEAAKALTRAAEAAARYLAEKYGELAKEAAKLIAKAAEADAETAVKYLEEAVKLLDEAGKKTGATKETDALKAMAEKAAELKKA
B24: d8r1_design_ppi_869_dldesign_0_cycle1_af2pred (protein)
chain: SEEAQAAVRFARNLLEVARLRAEEDPARGRAIAANLEVAARTLAEKHAGLPEAEELRRLAAEAAALAAELA
B25: d8r1_design_ppi_482_dldesign_0_cycle0_af2pred (protein)
chain: STTDEMIEKIAKAAQEAMKLAKEGKYEEAYALLKKMAEEAAKVSESLGALAKGVAEAMKNWIDKYKAEKA
B26: d8r1_design_ppi_482_dldesign_0_cycle1_af2pred (protein)
chain: SESEEWIKEITDAANQAVALAKAGKTAEAYALLDATAAKAAAKSPSRGALAKGVADAMRVYIDKYAAKKA
B27: d8r1_design_ppi_540_dldesign_0_cycle1_af2pred (protein)
chain: DKKTETILAGMEAASNAAALLKKDPAAGGAYLLAKAKEVGAAVGNAADIVPAAAAAAADPATAAARLREFVSIVVSSVTS
B28: d8r1_design_ppi_139_dldesign_0_cycle1_af2pred (protein)
chain: AKLIEELKKEAKAVKELAKKGAPAEELDAAVKKLGEAMTKLAKAMATMSPEEKAKARAALAEAAKAAIEAGEVAEKLRAA
B29: d8r1_design_ppi_1425_dldesign_0_cycle0_af2pred (protein)
chain: STESREKALKAISEKSKAKAKKLAAEDPAKGLALAKNAAKSFKDWAKADPETKETAEAQAKEHEALAKEIAAAA
B30: d8r1_design_ppi_1493_dldesign_0_cycle1_af2pred (protein)
chain: AAESEALRQQAIDLAQKAAEIAADDENAEEVKARIDAAIAHLQAGDYAAAAADLLAAAKLASPEARGYILKALLKAMEAA
B31: d8r1_design_ppi_47_dldesign_0_cycle1_af2pred (protein)
chain: GQAALDAAAKRLDELTKEAEKASPNTGKAVEAIRDGSIRVATALFAAGDAARGRAALENGVAASEKLVEATKS
B32: d8r1_design_ppi_869_dldesign_0_cycle0_af2pred (protein)
chain: SEDAQSAVRFAQNTLETAKRKAAEDPARGRQIAANLATAAATAAAKFAGLPEAATLKALQAQAAALAAALA
B33: d8r1_design_ppi_1447_dldesign_0_cycle1_af2pred (protein)
chain: SEAEDIASFARMATTAAASAAKKDIASAKTLMDAVAKLPGAAAHVTAAGNAAIAAAATVDPARAAELAAYLAARLAAL
B34: d8r1_design_ppi_345_dldesign_0_cycle1_af2pred (protein)
chain: ATAEATATKIKTGIEKMLKLSKELGKGALINAAAAAKASAKVMDKLLADPSITPAARAALTAARDEAEKAAKEAEAEAKKL
B35: d8r1_design_ppi_1470_dldesign_0_cycle1_af2pred (protein)
chain: DAAAQAATALQGAKNALAAADLLEAEGTKGALLAAGSLYIAAGEQLATAYTLLGKPEEGKAVAAELNAKGKALLAAA
B36: d8r1_design_ppi_882_dldesign_0_cycle0_af2pred (protein)
chain: MTPEEAAAAARAIGAAAAAAIAASTDLATAGALADAAFRALVALAAAFPEVAPVASAEMAAVAKAFIAKGDAL
B37: d8r1_design_ppi_310_dldesign_0_cycle0_af2pred (protein)
chain: SRARALASIAALAELAAELAEENPASGAQLGKVVASALAALGLTDEAARVAAASPADLKAVMREVAAAARAAAAALA
B38: d8r1_design_ppi_1425_dldesign_0_cycle1_af2pred (protein)
chain: SVEERKKRAEAIAKRSRAVARALAAADPARGIALAESAAVSFEKWAELYPEIKEFAEALAAEHRALAAEIRAAA
B39: d8r1_design_ppi_1356_dldesign_0_cycle1_af2pred (protein)
chain: DPELIARTALSAAVMLEKGVAGTPEAALNAADGSALLLESKAESFGSEELKELAKKAKEAAKKIKADPEAGKKALREVAEELKKLAE

PDL1, Q9NZQ7, sequence (Q9NZQ7 whole entry): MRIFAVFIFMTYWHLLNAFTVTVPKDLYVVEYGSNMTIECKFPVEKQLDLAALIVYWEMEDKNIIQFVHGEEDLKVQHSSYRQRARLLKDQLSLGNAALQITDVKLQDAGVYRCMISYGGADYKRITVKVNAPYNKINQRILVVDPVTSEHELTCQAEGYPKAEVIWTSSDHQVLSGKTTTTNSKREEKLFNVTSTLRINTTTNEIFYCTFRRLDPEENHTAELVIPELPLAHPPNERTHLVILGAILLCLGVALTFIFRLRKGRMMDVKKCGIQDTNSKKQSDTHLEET

This experiment addresses PDL1, Q9NZQ7.
For B1, the “binding in a display sort” value is “not found (inactive)”.
As for B2, the entry is “binds (active)”.
Under B3 stands “binds (active)”; under B4, “not found (inactive)”.
As for B5, the entry is “not found (inactive)”.
In the case of B6, the “binding in a display sort” value was “not found (inactive)”.
Under B7 stands “not found (inactive)”.
Consider B8, for which the “binding in a display sort” value was “not found (inactive)”.
As for B9, the entry is “not found (inactive)”.
Under B10 stands “not found (inactive)”.
As for B11, the entry is “binds (active)”; as for B12, “not found (inactive)”.
On to B13, for which the “binding in a display sort” value was “not found (inactive)”.
Under B14 stands “not found (inactive)”; under B15, “binds (active)”.
Under B16 stands “binds (active)”; under B17, “not found (inactive)”; under B18, “binds (active)”.
Under B19 stands “not found (inactive)”; under B20, “not found (inactive)”.
As for B21, the “binding in a display sort” value was “not found (inactive)”.
As for B22, the entry is “not found (inactive)”; as for B23, “binds (active)”; as for B24, “binds (active)”.
For the molecule B25, the “binding in a display sort” value is “not found (inactive)”.
As for B26, the entry is “binds (active)”.
As for B27, the entry is “not found (inactive)”; as for B28, “not found (inactive)”.
On to B29, for which the “binding in a display sort” value was “not found (inactive)”.
Under B30 stands “binds (active)”; under B31, “not found (inactive)”; under B32, “not found (inactive)”.
Under B33 stands “not found (inactive)”; under B34, “not found (inactive)”.
With B35, the “binding in a display sort” value was “not found (inactive)”.
Consider B36, for which the “binding in a display sort” value is “not found (inactive)”.
For B37, the “binding in a display sort” value is “not found (inactive)”.
As for B38, the entry is “not found (inactive)”; as for B39, “not found (inactive)”.
